# Experimental data reported in PubChem BioAssay (NCATS).
# Results filed as inconclusive are left out. A call without a number means that no potency is given here. Active and inactive are the calls of the source. Calls come from the whole dose curve; as a rule, active = well fitted inhibition curve with a large enough effect; inconclusive = small, poorly fitted or top-dose-only effect; inactive = flat fitted curve, though single readings scatter. Non-standard residues stand in square brackets, D forms with d. Residues, ends and D or L forms follow the SMILES beside them. Orn = NCCC[C@H](N)C(=O)O
# Molecular target: Voltage-gated inwardly rectifying potassium channel KCNH2 (Homo sapiens) (UniProt Q12809)
# Assay: qHTS Assay for Small Molecule Inhibitors of the Human hERG Channel Activity (AID 588834);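 note: lower thallium flux fluorescence means stronger hERG block; nearly all actives have a fitted effect of over 50% in size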
# Conditions: U2OS BacMam hERG, FluxOR thallium flux fluorescence; series mostly up to 46.1 µM
# Outline: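 hERG block measured as reduced thallium-dye (FluxOR) fluorescence after stimulation buffer addition, read over 2 min. Cells were hERG-BacMam-transduced U2OS exposed to compound ~10 min […]; concentration-response fitted with Hill equation for AC50.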
# Potency is the fitted concentration of half-maximal effect.
# Voltage-gated inwardly rectifying potassium channel KCNH2 (Homo sapiens), sequence (Q12809 whole entry, looked up): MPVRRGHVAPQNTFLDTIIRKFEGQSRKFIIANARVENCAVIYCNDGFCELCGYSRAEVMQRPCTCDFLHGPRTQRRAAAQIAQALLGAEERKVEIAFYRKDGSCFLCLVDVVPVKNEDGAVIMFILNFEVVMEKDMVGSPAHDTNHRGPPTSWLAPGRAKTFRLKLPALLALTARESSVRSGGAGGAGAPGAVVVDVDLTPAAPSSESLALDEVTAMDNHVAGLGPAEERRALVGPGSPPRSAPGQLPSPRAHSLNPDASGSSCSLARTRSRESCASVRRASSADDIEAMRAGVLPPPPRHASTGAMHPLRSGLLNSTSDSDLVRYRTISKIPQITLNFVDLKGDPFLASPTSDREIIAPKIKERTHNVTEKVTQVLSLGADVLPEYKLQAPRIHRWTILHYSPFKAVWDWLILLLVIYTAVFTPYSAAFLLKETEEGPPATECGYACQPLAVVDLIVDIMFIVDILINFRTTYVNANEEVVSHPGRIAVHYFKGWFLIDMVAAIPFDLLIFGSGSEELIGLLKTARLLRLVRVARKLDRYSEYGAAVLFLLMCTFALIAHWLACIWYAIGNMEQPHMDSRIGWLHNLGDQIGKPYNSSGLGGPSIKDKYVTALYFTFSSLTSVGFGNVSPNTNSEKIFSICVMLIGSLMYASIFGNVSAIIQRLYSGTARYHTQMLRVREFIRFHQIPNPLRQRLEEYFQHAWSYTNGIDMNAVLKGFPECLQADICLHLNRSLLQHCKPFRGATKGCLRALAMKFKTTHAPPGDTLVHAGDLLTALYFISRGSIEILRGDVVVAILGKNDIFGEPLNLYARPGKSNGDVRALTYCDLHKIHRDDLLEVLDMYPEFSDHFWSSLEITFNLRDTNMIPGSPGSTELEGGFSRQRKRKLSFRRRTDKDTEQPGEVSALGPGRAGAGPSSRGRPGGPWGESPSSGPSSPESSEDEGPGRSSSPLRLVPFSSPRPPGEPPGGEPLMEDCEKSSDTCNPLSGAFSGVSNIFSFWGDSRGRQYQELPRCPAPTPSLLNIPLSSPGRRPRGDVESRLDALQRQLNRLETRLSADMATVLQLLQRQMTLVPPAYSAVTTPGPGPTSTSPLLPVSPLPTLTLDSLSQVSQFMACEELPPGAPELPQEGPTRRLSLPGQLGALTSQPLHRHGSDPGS
row,Compound,Potency
1,CC(C)C(=O)OCC(=O)[C@@]12O[C@H](C3CCCCC3)O[C@@H]1C[C@H]1[C@@H]3CCC4=CC(=O)C=C[C@]4(C)[C@H]3[C@@H](O)C[C@@]12C,3.98 µM (active)
2,C=C1CC[C@@H]2[C@](C)(CO)[C@H](O)CC[C@@]2(C)[C@@H]1C/C=C1/C(=O)OC[C@H]1O,inactive
3,CO[C@@H]1[C@@H](O[C@@H]2O[C@H](C)[C@@H](O[C@H]3C[C@@](C)(O)[C@@H](OC(=O)CC(C)C)[C@H](C)O3)[C@H](N(C)C)[C@H]2O)[C@@H](CC=O)C[C@@H](C)C(=O)/C=C/C2OC2C[C@@H](C)OC(=O)C[C@H]1OC(C)=O (some centres not stated),inactive
4,COc1cc([C@@H]2c3cc4c(cc3[C@@H](O[C@@H]3O[C@@H]5CO[C@@H](C)O[C@H]5[C@H](O)[C@H]3O)[C@H]3COC(=O)[C@H]23)OCO4)cc(OC)c1O,inactive
5,CN1CCC(CN2c3ccccc3Sc3ccccc32)C1 (configuration not stated),12.6 µM (active)
6,CC(=O)OCC(=O)[C@@]1(O)CC[C@H]2[C@@H]3C[C@H](C)C4=CC(=O)C=C[C@]4(C)[C@H]3[C@@H](O)C[C@@]21C,inactive
7,CC[C@H]1OC(=O)C[C@@H](O)[C@H](C)[C@@H](O[C@@H]2O[C@H](C)[C@@H](O)[C@H](N(C)C)[C@H]2O)[C@@H](CCN2C[C@H](C)C[C@H](C)C2)C[C@@H](C)C(=O)/C=C/C(C)=C/[C@@H]1CO[C@@H]1O[C@H](C)[C@@H](O)[C@@H](OC)[C@H]1OC,inactive
8,C[C@]12C=CC(=O)N[C@@H]1CC[C@@H]1[C@@H]2CC[C@]2(C)[C@@H](C(=O)Nc3cc(C(F)(F)F)ccc3C(F)(F)F)CC[C@@H]12,2.51 µM (active)
9,C[C@@H]1[C@H](O)[C@@H](C)/C=C/C=C\C=C\C=C\C=C\C=C\C=C\[C@H](O[C@@H]2O[C@H](C)[C@@H](O)[C@H](N)[C@@H]2O)C[C@@H]2O[C@](O)(C[C@@H](O)C[C@@H](O)[C@H](O)CC[C@@H](O)C[C@@H](O)CC(=O)O[C@H]1C)C[C@H](O)[C@H]2C(=O)O (stereo in doubt),inactive
10,CCC(=O)O[C@@H]1CC(=O)O[C@H](C)C/C=C/C=C/[C@H](O)[C@H](C)C[C@H](CC=O)[C@H](O[C@@H]2O[C@H](C)[C@@H](O[C@H]3C[C@@](C)(O)[C@@H](OC(=O)CC)[C@H](C)O3)[C@H](N(C)C)[C@H]2O)[C@H]1OC,inactive
11,CO[C@H]1C=CO[C@@]2(C)Oc3c(C)c(O)c4c(O)c(c5c(c4c3C2=O)=NC2(CCN(CC(C)C)CC2)N=5)NC(=O)/C(C)=C\C=C/[C@H](C)[C@H](O)[C@@H](C)[C@@H](O)[C@@H](C)[C@H](OC(C)=O)[C@@H]1C,inactive
12,CC(C)NCC1CCc2cc(CO)c([N+](=O)[O-])cc2N1 (configuration not stated),inactive
13,CC(Oc1ccccc1)C(=O)N[C@@H]1C(=O)N2[C@@H]1SC(C)(C)[C@@H]2C(=O)O (some centres not stated),inactive
14,O=C(O)C1CCCN1 (configuration not stated),inactive
15,CCC(=O)OCC(=O)[C@@]1(OC(=O)CC)[C@H](C)C[C@H]2[C@H]3[C@H]([C@@H](O)C[C@@]21C)[C@@]1(C)C=CC(=O)C=C1C[C@H]3Cl,inactive
16,CCCCCCC(O)C/C=C/CCCCCCCC(=O)O (configuration not stated),inactive

row,Compound,Potency
1,CC(=O)N(CC(C)C(=O)O)c1c(I)cc(I)c(N)c1I (configuration not stated),inactive
2,CCOC(=O)O[C@]1(C(=O)COC(=O)CC)CC[C@H]2[C@@H]3CCC4=CC(=O)C=C[C@]4(C)[C@H]3[C@@H](O)C[C@@]21C,inactive
3,C[C@H](CCC(=O)O)[C@H]1CC[C@H]2[C@@H]3[C@H](O)C[C@@H]4C[C@H](O)CC[C@]4(C)[C@H]3CC[C@]12C,inactive
4,CCc1ccc2c(c1)N(CC(C)CN(C)C)c1ccccc1S2 (configuration not stated),7.94 µM (active)
5,C=C[C@]1(C)C[C@@H](OC(=O)CSC(C)(C)CNC(=O)[C@H](N)C(C)C)[C@]2(C)[C@H](C)CC[C@]3(CCC(=O)[C@H]32)[C@@H](C)[C@@H]1O,7.08 µM (active)
6,CCOC(=O)C1=CC2(CC)CCCN3CCc4c(n1c1ccccc41)C32 (configuration not stated),0.0891 µM (active)
7,CC(C)(C)C1(O)CCN2CC3c4ccccc4CCc4cccc(c43)C2C1 (configuration not stated),2.82 µM (active)
8,CC1(C)O[C@@H]2C[C@H]3[C@@H]4CCC5=CC(=O)C=C[C@]5(C)[C@H]4[C@@H](O)C[C@]3(C)[C@]2(C(=O)CO)O1,inactive
9,Cc1cc(CC(C)CC(C)(C)C)n(O)c(=O)c1 (configuration not stated) (tested in a mixture with another compound),inactive
10,CNc1cc(OC)c(C(=O)N[C@H]2CCN(Cc3ccccc3)[C@H]2C)cc1Cl,12.6 µM (active)
11,O=C(O)C[C@H](O)C[C@H](O)/C=C/c1c(C2CC2)nc2ccccc2c1-c1ccc(F)cc1,inactive
12,CO[C@H]1C=CO[C@@]2(C)Oc3c(C)c(O)c4c(O)c(c5c(nc6cc(C)ccn65)c4c3C2=O)NC(=O)/C(C)=C\C=C[C@H](C)[C@H](O)[C@@H](C)[C@@H](O)[C@@H](C)[C@H](OC(C)=O)[C@@H]1C,inactive
13,CO[C@H]1C=CO[C@@]2(C)Oc3c(C)c(O)c4c(O)c(c(/C=N/N5CCN(C6CCCC6)CC5)c(O)c4c3C2=O)NC(=O)/C(C)=C\C=C[C@H](C)[C@H](O)[C@@H](C)[C@@H](O)[C@@H](C)[C@H](OC(C)=O)[C@@H]1C,inactive
14,N[C@H](C(=O)O)[C@@H]1CC(Cl)=NO1,inactive
15,CCCCC(=O)N(Cc1ccc(-c2ccccc2-c2nn[nH]n2)cc1)[C@@H](C(=O)O)C(C)C,inactive
16,CC(C)C[C@@H]1NC(=O)[C@H](CCCN)NC(=O)[C@H](C(C)C)NC(=O)[C@@H]2CCCN2C(=O)[C@@H](Cc2ccccc2)NC(=O)[C@H](CC(C)C)NC(=O)[C@H](CCCN)NC(=O)[C@H](C(C)C)NC(=O)[C@@H]2CCCN2C(=O)[C@@H](Cc2ccccc2)NC1=O (cyclo(V[Orn]L[dF]PV[Orn]L[dF]P)),inactive
